# Assay outcomes: PubChem BioAssay, National Center for Advancing Translational Sciences (NCATS)
# The full list was thinned out, with hits kept by preference.
# KDM5B inh – blocks human KDM5B histone demethylase activity. Potency, µM (highest dose often 57.7 µM), actives largely listed as inhibitors. 220,000 compounds, 2.6% hits. Q9UGL1. KDM5B demethylase, FDH-coupled NADH fluorescence (FDH is formaldehyde dehydrogenase). AID 1347165; active = well fitted inhibition curve with a large enough effect; note: 0% is about no effect; nearly all actives have a fitted effect of over 70% in size
# Target sequence (Q9UGL1 whole entry, looked up): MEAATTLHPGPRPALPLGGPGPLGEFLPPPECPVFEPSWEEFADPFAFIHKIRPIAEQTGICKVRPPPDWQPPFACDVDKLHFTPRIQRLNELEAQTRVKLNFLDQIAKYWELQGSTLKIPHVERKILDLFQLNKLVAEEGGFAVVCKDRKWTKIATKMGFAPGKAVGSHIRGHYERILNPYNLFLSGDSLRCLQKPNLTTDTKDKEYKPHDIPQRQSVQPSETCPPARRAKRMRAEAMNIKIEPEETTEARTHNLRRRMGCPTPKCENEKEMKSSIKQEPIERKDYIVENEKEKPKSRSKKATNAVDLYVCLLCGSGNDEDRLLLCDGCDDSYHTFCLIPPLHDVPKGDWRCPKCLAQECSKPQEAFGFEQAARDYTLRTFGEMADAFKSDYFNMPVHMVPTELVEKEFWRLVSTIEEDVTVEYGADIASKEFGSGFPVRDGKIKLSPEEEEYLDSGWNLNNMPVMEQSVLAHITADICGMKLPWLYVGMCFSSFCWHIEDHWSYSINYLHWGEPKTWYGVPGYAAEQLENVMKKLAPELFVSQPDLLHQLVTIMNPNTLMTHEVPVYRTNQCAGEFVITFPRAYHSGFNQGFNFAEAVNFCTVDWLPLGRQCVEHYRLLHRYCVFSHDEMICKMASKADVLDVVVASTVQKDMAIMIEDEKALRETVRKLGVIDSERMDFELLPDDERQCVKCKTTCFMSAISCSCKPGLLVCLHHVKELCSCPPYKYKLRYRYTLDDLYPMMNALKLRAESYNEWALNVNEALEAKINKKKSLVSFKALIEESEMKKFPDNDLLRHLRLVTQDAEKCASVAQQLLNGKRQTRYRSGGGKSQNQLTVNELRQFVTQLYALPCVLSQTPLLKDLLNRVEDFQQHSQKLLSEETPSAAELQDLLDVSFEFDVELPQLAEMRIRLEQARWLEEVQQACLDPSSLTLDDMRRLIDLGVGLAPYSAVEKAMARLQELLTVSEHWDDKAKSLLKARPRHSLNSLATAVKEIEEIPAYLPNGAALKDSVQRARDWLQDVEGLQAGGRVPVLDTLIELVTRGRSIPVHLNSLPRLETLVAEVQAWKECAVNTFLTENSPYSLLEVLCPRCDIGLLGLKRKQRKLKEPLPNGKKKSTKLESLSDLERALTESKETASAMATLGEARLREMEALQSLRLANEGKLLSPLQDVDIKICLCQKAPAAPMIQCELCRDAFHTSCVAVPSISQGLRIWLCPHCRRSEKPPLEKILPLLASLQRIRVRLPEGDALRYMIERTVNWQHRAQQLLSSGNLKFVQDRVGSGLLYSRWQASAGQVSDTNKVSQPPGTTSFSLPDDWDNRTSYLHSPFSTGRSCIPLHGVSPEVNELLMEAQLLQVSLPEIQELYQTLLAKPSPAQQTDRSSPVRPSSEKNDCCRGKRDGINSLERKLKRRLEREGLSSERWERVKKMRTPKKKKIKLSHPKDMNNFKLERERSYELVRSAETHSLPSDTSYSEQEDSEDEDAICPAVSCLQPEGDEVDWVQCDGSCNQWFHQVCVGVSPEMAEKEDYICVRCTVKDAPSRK
#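 KDM5BΔAP (200 nM final) in 50 mM HEPES pH 7.5, 0.01% Tween-20 was preincubated 10 min at RT with compound over a concentration range. Substrate mix (H3K4me3 12.5 µM, α-KG 25 µM, Fe²⁺, ascorbate, NAD⁺, FDH) was added, and NADH fluorescence change over 30 min gave dose-response curves.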
# * hit, by the source's call; i = inactive; ! = not confirmed by another sample. Potency is the fitted concentration of half-maximal effect.
SMILES,KDM5B inh
O=C(CCc1ncc(-c2ccccc2)o1)NCc1ccccc1Cl,i
COc1cc(-c2cccs2)cc2c1OCCN(C(=O)C(C)Cn1cncn1)C2 (configuration not stated),i
O=C(NC1CCN(Cc2ccccc2)CC1)c1cccc(Br)c1,i
CCn1nc(C(=O)OC/C(O)=C(\C#N)c2nc3ccccc3[nH]2)c2ccccc2c1=O,i
CCOCCCNC(=O)c1cc(SC)ccc1C,i
CN(CC(=O)Nc1cccc(F)c1)C(=O)c1ccncc1,i
COCC(=O)NC[C@H]1O[C@@H](CC(=O)N2CCN(c3ccccc3)CC2)[C@H](O)[C@@H]1O,i
CC(NC(=O)c1ccc2c(c1)NC(=O)CS2)c1ccc(F)cc1F (configuration not stated),i
O=C(Nc1ccc(F)cc1)N(Cc1cccc(O)c1)C1CC1,i
Cn1cccc1C(=O)NCC1(C)CCOCC1,i
O=C(CCC1CCN(S(=O)(=O)c2ccccc2)CC1)NCc1ccco1,i
NC(=O)c1nn(CC(O)COc2ccc3ccccc3c2)c(=O)c2ccccc12 (configuration not stated),i
Cc1cc(C[C@@H]2COC[C@@H]2NC(=O)c2cnn3cc(CCO)cnc23)on1,28µM*
O=C(NCCc1cccnc1)c1ccc(F)cc1,i
O=C(C1CCCC1)N1CCN(C(=O)N2CC3CC(C2)[C@H]2CCCC(=O)N2C3)CC1 (some centres not stated),i
CC1Sc2ccc(S(=O)(=O)CCC(=O)NCCC3=CCCCC3)cc2NC1=O (configuration not stated),i
COC(=O)CC(NC(=O)c1cccc(F)c1)c1ccc(OC)c(OC)c1 (configuration not stated),i
Cc1c(-c2ccccc2)nc2c(C)cc(Br)cc2c1C(=O)NC1CCCCC1,i
CCOc1cccc(-c2noc(-c3nnn4c3COC(c3cccc(OC)c3)C4)n2)c1 (configuration not stated),25µM*
COc1ccc(C2OCC3OC(OC)C(OCc4ccccc4)C(O)C3O2)cc1 (configuration not stated),i
C[C@@H](NS(C)(=O)=O)c1onc(-c2cccnc2)c1C(=O)O,i
CCCCOc1ccc(/C=C/C(=O)c2ccc(Br)cc2)cc1,i
CCCc1cc(=O)oc2c(C)c(OC/C=C(\C)CCC=C(C)C)ccc12,i
Nc1cccc(OCC2CCCO2)c1 (configuration not stated),i
O=C(Cc1cccs1)N1CCCN(CCc2ccccc2)c2ccccc21,22µM*
SMILES,KDM5B inh
COc1cccc(CCC(=O)N2CCCC(c3[nH]ccc3C(N)=O)C2)c1 (configuration not stated),i
Cc1cnc(C2CCOCC2)n1C1CCN(C(=O)C(C)Oc2ccccc2)CC1 (configuration not stated),i
CCOc1ccc(CC(=O)Nc2cccc3cccnc23)cc1,i
Cn1cnc2cc(-c3ccc(F)cc3)cc(C(=O)NCCc3ccccn3)c21,28µM*
C=CCN(C)C(=O)[C@@H](C)C1CC[C@@]2(C)Cc3sc(NCCCC)nc3[C@@H](C)[C@@H]2[C@H]1O (some centres not stated),35µM*
COc1ncc(-c2cc(C(=O)NCc3cccnc3)c3c(c2)N(C)CCO3)cn1,i
COc1ccccc1NC(=O)c1c(C)cc(C)nc1SCC(=O)NCc1ccccc1,i
CN1CCC(Nc2nccc3c(=O)cc(N(C)c4ccccc4)oc23)CC1,i
Cn1c(=O)n([C@H]2CCCN(S(=O)(=O)Cc3ccccc3)C2)c2ncccc21,i
Cn1cc(-c2ccccc2F)c2nc(COc3ccccc3)cn2c1=O,i
Cc1c(Cl)cccc1NC(=O)c1cc2n(n1)CC(c1ccc(Cl)cc1)OC2 (configuration not stated),25µM*
CNC(=O)c1ccc(NC(=O)CSc2ncc(-c3ccc(F)cc3)o2)cc1,i
CCOc1ccccc1C(=O)Nc1nonc1-c1ccc(OC(C)C)cc1,i
Cc1ccc(NC(=O)c2ccc3nc(Cc4ccccc4)oc3c2)cc1F,i
Cc1ccc(-c2nc3cnccn3c2NCCC(=O)N(C)C)cc1,28µM*
Cc1ccc(N(Cc2cccs2)C(=O)c2cccs2)cc1,i
O=C(NCc1nnc2c(-c3nc(C4CC4)no3)cccn12)c1ccc(F)cc1,22µM*
CN1CCOc2c(C(=O)NCCC(N)=O)cc(-c3ccccc3OC(F)(F)F)cc21,40µM*
Cn1c(C(=O)NCc2ccoc2)nc2nc(-c3ccccc3)c(Cl)cc21,35µM*
CCN1C(=O)C2CC3(CCN(Cc4ccc(F)c(F)c4)CC3)CN2C1=O (configuration not stated),i
CCCN1C(=O)C(CC(=O)N2CCCC(C)C2)Sc2ncccc21 (configuration not stated),i
CN1CCCC1c1nc(C2CN(C(=O)c3cnccn3)C2)no1 (configuration not stated),i
O=C(c1csc(N2CCN(c3ccccc3)CC2)n1)N1CCN(c2ccccn2)CC1,i
Cc1cc(C)c2c(C(=O)N3CCN(C)C4(CCN(C)CC4)C3)cc(C)nc2c1,25µM*
COC(=O)CCC1CCCNC1 (configuration not stated),i
SMILES,KDM5B inh
CCCN1CCCCC12Cc1ccccc1CN(C(=O)CNC(C)=O)C2 (configuration not stated),i
COCc1cn(C[C@H]2C[C@@H](NCc3cccnc3)[C@H](O)[C@@H]2O)nn1,35µM*
CCc1sc(C(=O)OCC(=O)c2ccc(OC)cc2OC)cc1C,i
O=C1/C(=C/c2ccc(F)cc2)C(c2ccccc2)Oc2ccccc21 (configuration not stated),i
CCN(CC)c1ccc(C(=O)NCc2nnc3ccc(-c4ccc(C)cc4)nn23)cc1,i
O=[S+]1([O-])NCC2(CCCN(Cc3ccc(Cl)cc3)C2)Oc2ncccc21 (configuration not stated),79µM*
O=C(NCCN1CCCCCC1)c1n[nH]c(=O)c2ccccc12,i
Cc1ccc2ncn(Cc3coc(-c4cccs4)n3)c(=O)c2c1,i
COc1cc(-c2cc(C)c3cccc(OC)c3n2)cc2c1OCCN(C(=O)CCN)C2,28µM*
COc1ccc(Nc2cnc3ccc(N(C)Cc4cccnc4)nn23)cc1OC,i
CNc1c(NC(=O)NCc2ccccc2)c(=O)oc2ccccc12,i
O=C(NCC1CN(Cc2cccc(O)c2)CC12CN(c1ccccc1)C2)c1ccccc1 (configuration not stated),i
COc1ccccc1C(=O)N1CCCN(c2cc(-c3ccc(Cl)cc3)[nH]n2)CC1,i
Cc1nn2c(c1-c1ccccc1[S+](C)(=O)[O-])N(Cc1ccc3[nH]ccc3c1)CCC2,i
COc1ccc(-c2[nH]nc3ncc(C(=O)N4CCN(Cc5ccccc5)CC4)nc23)c(C)c1,i
O=C(Nc1nnc(-c2ccc(F)cc2)o1)C1CCN(S(=O)(=O)c2ccccc2C(F)(F)F)CC1,i
Cc1ccc(-c2cc(C(=O)N3CCC(Cc4nncn4C(C)C)CC3)c3ccccc3n2)cc1C,28µM*
Fc1cccc(-c2nc(COc3ccc(Oc4ccccn4)cc3)co2)c1,i
O=C1CCCN1Cc1nc(-c2ccc(F)c(Cl)c2)no1,i
CNC(=O)C1(N2CCC[C@H]2C(=O)N2CCOCC2)COC1,i
CN1CC(=O)N(c2ccccc2F)Cc2c1ncnc2N1CCc2ccccc2C1,i
Fc1ccc(OC2CN(Cc3ccsc3)C2)cc1F,i
Cn1c(=O)c2c(nc(Oc3ccccc3F)n2Cc2ccccc2F)n(C)c1=O,i
O=C1CCC/C(=N/NS(=O)(=O)c2ccc(Br)cc2)C1,i
CCCCCNC(=O)c1cc(-c2ccc(Cl)cc2)nc2ccccc12,i
COc1ccc(CCN2CN=C(NS(=O)(=O)c3ccc(F)cc3)NC2)cc1,i
